Screens: PubChem BioAssay, National Center for Advancing Translational Sciences (NCATS)
Most compounds without a hit are left out; they make up all but 7.2% or so of the library.
Marburg entry inh = Marburg virus entry inhibition; 1.8% of 300,000 active; Marburg virus pseudotyped entry inhibition, cell reporter; Potency, µM (doses to about 37.8 µM), without a hit: top-dose activity change, negative = inhibition, most hits filed as inhibitors; AID 540276; calls by dose curve; tested in HEK293 cells
FMDV antiviral = antivirals against foot and mouth disease virus | FMDV antiviral cell-based qHTS | Potency, µM (series often up to 57.9 µM), for the others: top-dose activity change, negative = inhibition, actives largely listed as inhibitors | 1.2% of 410,000 active | AID 1159524; calls by dose curve; tested in HEK293T cells; also: read-out not given here; nearly all actives have a fitted effect of over 45% in size
Lassa entry inh = inhibitors of Lassa virus binding or cell entry; Potency, µM (highest dose often 37.9 µM), for inactives: at the highest dose activity change, negative = inhibition, usual class: inhibitors; 1.2% of 300,000 active; AID 540256; Lassa virus pseudotype entry inhibition, cell reporter; calls by dose curve; tested in HEK293 cells; also: nearly all actives have a fitted effect of over 50% in size
RE007 growth inh = less growth of the S. pombe RE007 Vpr strain; S. pombe RE007 Vpr strain, BacTiter-Glo ATP luminescence, 24 h; Potency, µM (doses to about 92.2 µM), inactives show at the highest dose activity change, negative = less growth, usual class: inhibitors; 0.21% of 360,000 active; AID 651644; active = well fitted falling curve with a large enough effect; inconclusive = small, poorly fitted or top-dose-only effect; inactive = no such curve, though single readings can be large or run the other way; also: nearly all actives have a fitted effect of over 50% in size
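Fission yeast RE007 carrying one integrated HIV-1 vpr copy, seeded at OD 0.01 in PMG+AL medium with 23 nL pinned compound. Grown 24 h at 30 degrees; viability read by BacTiter-Glo luminescence after 5 min.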
Sm TGR inh = inhibitors of Schistosoma mansoni thioredoxin glutathione reductase | 3% of 360,000 active | Potency, µM (series often up to 114 µM), inactives show at the top dose activity change, negative = inhibition, actives largely listed as inhibitors | purified TGR, DTNB reduction, TNB absorbance 405 nm | AID 485364; also: nearly all actives have a fitted effect of over 60% in size
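First, TGR (20 nM dispensed) and NADPH were mixed with compound. Second, a 15 min room-temperature incubation followed. Third, further NADPH and then DTNB were added to start the reaction. Finally, TNB absorbance was monitored kinetically.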
HCV inh = inhibitors of hepatitis C virus infection | Huh7.5.1 HCVcc-Cre infection, luciferase reporter, 44 h | Potency, µM (series often up to 41.8 µM), for inactives: at the highest dose activity change, negative = inhibition, actives largely listed as inhibitors | 3.4% of 340,000 active | AID 651820
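Whole-lifecycle infectious HCVcc-Cre system; cells 1,000/well, compound then virus (~0.5 moi) added 4 h after plating, 44 h culture. Luciferase read 15 sec following 15 min substrate incubation, room temp.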
Numbers without * were called inactive; u = inconclusive; x = not tested or not shown; ! = not confirmed by another sample; [ ] = remark or other dose. Unless noted, calls follow the shape of the dose curve; as a rule, active = well fitted curve in the direction sought with a large enough effect; inconclusive = small, poorly fitted or top-dose-only effect, or another doubt; inactive = no such curve, though single readings can be large; an effect the other way counts as inactive or inconclusive. % is scaled to controls: 0 for no effect and ±100 for the full control effect; potency is read from the fitted curve at half-maximal effect.

SMILES | Marburg entry inh | FMDV antiviral | Lassa entry inh | RE007 growth inh | Sm TGR inh | HCV inh
CN=c1scc(C)n1/N=C/c1cc(Br)c(O)c(Br)c1 | u | 42% | -6% | -7% | -13% | 20%
COc1ccc(/C=C/C(=O)c2ccc(C(=O)/C=C/c3ccc(OC)c(OC)c3)cc2)cc1OC | x | u | x | 12% | 13% | 4.5µM*
CC1Cc2cc(S(=O)(=O)N3CCC(C(N)=O)CC3)ccc2N1C(=O)C1CC1 (configuration not stated) | x | 25% | x | 8% | 4% | -8%
CC(=O)C1=C(C)OC(N)=C(C#N)C1c1cc2cccc(C)c2nc1Cl (configuration not stated) | 15% | -16% | 1% | -6% | u | 13%
CN(c1ccccc1)S(=O)(=O)c1cccc(C(=O)Nc2ccc(N3CCOCC3)cc2)c1 | u | u | -54% | 2% | -1% | 10µM*
CCc1cccc(C)c1NC(=O)CCS(=O)(=O)c1cc(Br)cc2c1N(C(=O)C1CC1)CC2 | u | -11% | -13%[46.1 µM] | x | -7% | x
CCSc1nc(C2CC2)cc(-c2cccs2)c1C#N | 2% | -8% | -1% | -7% | -2% | 7.9µM*
CN(C)S(=O)(=O)c1ccc(Cl)c(NC(=O)CN2CCN(Cc3ccc4c(c3)OCO4)CC2)c1 | x | u | x | -2% | 9% | u
CCc1cnc2c(c1SCC(=O)Nc1ccc(OC)c(OC)c1)c(=O)n(C)c(=O)n2C | x | -11% | 0%[46.1 µM] | x | 3% | x
Cn1cccc1Cc1nnc(SCC(=O)NCc2ccccc2Cl)n1-c1ccc(F)cc1 | 2% | -1% | x | -16% | 0% | -20%
Cc1ccc(C)n1-c1ccc(C(=O)Nc2ccccc2F)cc1 | -26%[46.1 µM] | 30% | u | 13% | 50µM* | -9%
O=C1CCCN2N=C(SCC(=O)Nc3cccc(Cl)c3)SC2=N1 | -27%[46.1 µM] | -23% | -23%[46.1 µM] | 20% | 2% | u
CC(C)(C)OC(=O)N1CCC(c2c(C(=O)NCc3ccccc3)cnn2-c2cccc(F)c2)CC1 | x | -21% | 4%[46.1 µM] | x | -8% | x
COc1cc2c(cc1OC)C(c1ccc(-c3ccc(Cl)c(Cl)c3)o1)=NCC2 | 5.8µM* | 18µM* | 5.8µM* | 32µM* | u | 13µM*
O=C(Nc1cc(C(F)(F)F)ccc1Cl)c1cnn(-c2ccccc2)c1-n1cccc1 | x | 32µM* | -2%[46.1 µM] | x | -2% | x
COc1ccc(C(=O)Nn2c(SCC(=O)c3ccc(Cl)cc3)nc3ccccc3c2=O)cc1 | u | -28% | u | -2% | 18% | -6%
COc1ccccc1C(=O)NCCn1cc(SCc2ccc(C)cc2)c2ccccc21 | u | u | u | x | -7% | x
Cc1ncc2c(c1CNC(=O)c1ccc3c(c1)OCO3)CCN(C(=O)/C=C/c1ccc(Cl)cc1)C2 | x | -11% | x | x | x | x
COc1ccc2[nH]c3c(NCCN(C(C)C)C(C)C)ncnc3c2c1 | 11µM* | -17% | -9% | -1% | 0% | u
Cc1ccc(S(=O)(=O)N2CCOCC2)cc1C(=O)Nc1ccc(-c2cn3ccsc3n2)cc1 | u | u | u | 4% | 2% | 10µM*
CC1CCC(N2CC(=O)N(C3CCCC3)C(c3ccc(Cl)cc3)C2=O)CC1 (configuration not stated) | x | -24% | 28%[46.1 µM] | x | 2% | x
Cc1ccc(N(C[C@@H](O)CN(C)C)S(=O)(=O)c2ccccc2)cc1 | 1% | x | x | x | x | x
CCC(Oc1ccccc1)C(=O)Nc1cc(-c2ccccc2F)nn1-c1ccccc1 (configuration not stated) | x | u | 0%[46.1 µM] | x | -12% | x
Cc1cc(O)c(C(c2ccccc2)N2CCN(c3ccccc3)CC2)c(=O)n1Cc1ccco1 (configuration not stated) | x | -25% | 11%[46.1 µM] | x | 3.2µM* | x
O=C(Nc1nc(-c2ccccc2)cs1)C1CCCN(S(=O)(=O)c2ccccc2)C1 (configuration not stated) | 8.2µM* | 10µM* | 10µM* | -2% | -3%[11.4 µM] | 5µM*
SMILES | Marburg entry inh | FMDV antiviral | Lassa entry inh | RE007 growth inh | Sm TGR inh | HCV inh
CCN1CCN(c2ccc(N)cc2C)CC1 | u | -9% | 1% | -2% | 3% | -12%
O=C(NCCN1CCC(n2c(=O)[nH]c3ccccc32)CC1)c1cccc(Cl)c1 | x | -15% | x | -2% | x | x
CN(C)c1ccc(C=c2c3ccccc3n3c2cc(-c2ccccc2)[n+]3C)cc1 | 2.8µM* | 16µM* | 2.8µM* | u | x | u
COc1ccccc1N(CC(=O)NCCSCc1ccco1)S(=O)(=O)c1ccccc1 | u | -24% | -3% | -10% | 50µM* | 1%
Cc1ccc(-n2c(O)c(C=NCc3ccco3)c(=O)[nH]c2=S)cc1C | 2%[14.2 µM] | -5% | 9% | 2% | 10µM* | 11%
Cc1ccc(NC(=O)COC(=O)C2=COCCO2)c([N+](=O)[O-])c1 | 23%[46.1 µM] | -8% | 1% | 19% | -3% | -5%
CCOC(=O)c1c(-c2ccc(C)cc2)csc1NC(=O)c1cc2ccccc2oc1=O | 1% | 35% | -12% | 7% | 14µM* | 4%
Fc1ccc(C2Nc3cccc4cccc(c34)N2)cc1 | 2%[46.1 µM] | 44% | -12%[46.1 µM] | 7% | 18µM* | 26%
Cc1cc2c(c(-c3cnccn3)c1)OC(CNC(=O)c1cc(C(C)C)[nH]n1)C2 (configuration not stated) | x | -10% | x | x | x | x
COc1ccc(C(c2c(C)[nH]n(C(N)=S)c2=O)C(C#N)C#N)cc1 (configuration not stated) | -18% | 25µM* | 0% | -18% | -30% | -2%
CC[C@H](C)[C@H]1O[C@]2(C=C[C@@H]1C)C[C@@H]1C[C@@H](C/C=C(\C)[C@@H](O[C@H]3C[C@H](OC)[C@@H](O[C@H]4C[C@H](OC)[C@@H](O)[C@H](C)O4)[C@H](C)O3)[C@@H](C)/C=C/C=C3\CO[C@@H]4[C@H](O)C(C)=C[C@@H](C(=O)O1)[C@]34O)O2 | x | 0% | x | x | x | x
Cn1c(=O)n(C)c2cc([N+](=O)[O-])c(N3CCN(S(=O)(=O)c4ccc5ccccc5c4)CC3)cc21 | u | x | -29% | 8% | 0% | u
Cc1ccc(CN2C(=O)C(CC(C)C)Nc3ncnc(N4CCN(c5ccccn5)CC4)c32)cc1 (configuration not stated) | x | -8% | x | -7% | -18% | u
COc1ccc(C(=O)Nn2c(CCC(=O)O)ccc2-c2ccc(C)cc2)cc1OC | -7%[46.1 µM] | 9% | 1% | -9% | u | -4%
COc1cc(OC)cc(C(=O)Nc2cccc(NC(=O)c3ccccc3)c2)c1 | u | -18% | u | -10% | 12% | 10µM*
COc1ccc(-n2ncc3c(SCC(=O)N4CCN(c5ccccc5OC)CC4)ncnc32)cc1 | u | -10% | u | 5% | -8% | 13µM*
